Screens (PubChem)
IL-1B inflam inh: inflammasome signaling inhibition, IL-1 beta readout; THP-1 LPS/ATP IL-1B secretion, AlphaLISA, 16 h; active compounds read low; activity change, % at 57.5 µM; actives 4.7% (n = 360,000); AID 743279; in the data active = activity change below about -50%; inconclusive = mostly about -30% to -49%; note: % is set by controls: 0 for no effect and ±100 for the full control effect
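Secreted IL-1B measured by AlphaLISA bead assay after 16 h compound exposure of THP-1 cells; compounds (final up to 57.5 uM) added 1 h before LPS (250 ng/mL) and ATP (1.25 mM) stimulation; lower signal means less secretion.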
MCF10A rereplic: inducers of DNA re-replication in MCF 10A breast cells; MCF 10A DNA re-replication, Hoechst nuclear intensity, 48 h; AID 624296; actives 2.9% (n = 350,000); Potency, µM (highest dose often 46.1 µM), for inactives: at the highest dose activity, positive = re-replication, most hits filed as activators; note: potency is the fitted concentration of half-maximal effect; % of control where 0% means no effect; nearly all actives have a fitted effect of over 50% in size
SW480 rerep: induces DNA re-replication in SW480 colon adenocarcinoma cells | SW480 DNA re-replication, Hoechst DNA content imaging, 48 h | Potency, µM (doses to about 46.1 µM), for inactives: at the top dose re-replication activation, actives largely listed as activators | actives 1.8% (n = 340,000) | AID 624297; note: potency is the fitted concentration of half-maximal effect; % of control where 0% means no effect; nearly all actives have a fitted effect of over 55% in size
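Image-based DNA-content assay: after two days of treatment, nuclei were labelled with the DNA dye Hoechst and imaged, and hits were compounds raising the count of nuclei showing high fluorescence intensity.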
DT40 TDP1 no CPT: qHTS for Inhibitors of human tyrosyl-DNA phosphodiesterase 1 (TDP1): qHTS in cells in absence of CPT; DT40 Tdp1-/- hTDP1 cells, no CPT, ATP luminescence, 48 h; Potency, µM (top dose mostly 46.2 µM), without a hit: top-dose activity change, negative = growth inhibition, hits mostly inhibitors; actives 15% (n = 420,000); note: potency is the fitted concentration of half-maximal effect; % is set by controls: 0 for no effect and ±100 for the full control effect; nearly all actives have a fitted effect of over 55% in size
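A cellular qHTS used chicken DT40 cells lacking endogenous Tdp1 but carrying stably transfected human TDP1. Compounds were applied without camptothecin, and cell growth kinetics were judged by ATP-dependent luminescence after ≥48 hr.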
BCR signal inh: chronic active BCR signaling inhibition; actives 0.05% (n = 340,000); AID 493014; Potency, µM (doses to about 46.1 µM), for the others: at the top dose activity change, negative = inhibition, usual class: inhibitors; ABC-DLBCL IkBa-CBG/CBR reporter, luminescence ratio, 4 h; active = well fitted inhibition curve with a large enough effect in the signal ratio, with a control signal flat, not every such curve was filed as active; inconclusive = small, poorly fitted or top-dose-only effect, or effect the other way, or a change in a side signal; the % refers to the signal ratio;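 note: potency is the fitted concentration of half-maximal effect; plate controls were basal doxycycline-induced cells for no effect and cells given 10 µM MG132 for full effect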
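TMD8 ABC-DLBCL cells carrying doxycycline-inducible green luciferase fused to IkappaBalpha plus unfused red luciferase were exposed to compounds (up to 46 uM) for 4 hrs at 37C. Activity came from the overlap-corrected green/red luminescence ratio.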
TDP1 cell CPT: growth inhibition of DT40 Tdp1-/-;hTDP1 cells with camptothecin (screen for TDP1 inhibitors); chicken DT40 Tdp1-/-;hTDP1 cells + 20 nM CPT, ATP luminescence, 48 h; Potency, µM (series often up to 46.2 µM), for inactives: at the highest dose activity change, negative = growth inhibition, most hits filed as inhibitors; actives 12% (n = 420,000); note: potency is the fitted concentration of half-maximal effect; % is set by controls: 0 for no effect and ±100 for the full control effect; nearly all actives have a fitted effect of over 55% in size
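Chicken DT40 Tdp1-/- cells complemented with human TDP1, 400 cells/well, exposed to compounds plus 20 nM camptothecin for at least 48 h at 37 C; viability read as ATP content by CellTiter-Glo luminescence.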
Active calls of the source: *; i = inactive; ? = inconclusive; nt = no result given; ! = not confirmed by another sample; [ ] = another dose, or the depositor's remark. Hits are enriched below; roughly 19% of the tested compounds scored in any of these assays. Unless noted, calls come from the whole dose curve; as a rule, active = well fitted curve in the direction sought with a large enough effect; inconclusive = small, poorly fitted or top-dose-only effect, or another doubt; inactive = no such curve, though single readings can be large; an effect the other way counts as inactive or inconclusive.

SMILES	IL-1B inflam inh	MCF10A rereplic	SW480 rerep	DT40 TDP1 no CPT	BCR signal inh	TDP1 cell CPT
Cc1cc(C)cc(Oc2c(C(F)(F)F)oc3cc(OCC(=O)NC4CCCCC4)ccc3c2=O)c1	nt	nt	nt	?	nt	-8%
Cc1cccc(C)c1NC(=O)Cn1c(=O)n(CCCS(=O)(=O)C2CCCCC2)c(=O)c2ccccc21	nt	nt	nt	?	nt	-3%
COc1cc(/C=C/C(=O)OCC(=O)Nc2ccc3[nH]c(=O)[nH]c3c2)ccc1OC(F)F	28	nt	nt	-7%	nt	-6%
COc1cc(C(C)=O)ccc1Oc1ncnc2c1cnn2-c1ccc(F)cc1	-12	-5%	-11%	9.2µM*	?	?
C=CC[C@@H](CC(=O)NCCO)C(=O)N[C@@H](COC(=O)[C@@H](CC=C)Cc1ccc(F)cc1)Cc1c[nH]c2ccccc12	-55*	?	0%	?	-1%	?
CC(=O)c1ccc(NC(=O)c2ccc(CSc3ccccc3)o2)cc1	?	?	16%	?	?	16µM*
CCc1cccc(N(C)C(N)=Nc2cccc3ccccc23)c1	15	10%	?	15µM*!	2%	11µM*!
O=C(NNC(=O)C12CC3CC(CC(O)(C3)C1)C2)c1ccccc1O	0	3%	16µM*	?	7%	?
O=C(Nc1cccc(Cn2cccn2)c1)c1cc2c(s1)CCCC2	-27	-1%	?	11µM*	?	?
CCOC(=O)C1(CCOC)CCN(Cc2cnc(-c3cccc(C)c3)nc2)CC1	12	?	-132%	16µM*	-9%	?
c1ccc(-c2ccc(N3CC[C@@]4(CCCNC4)C3)cc2)cc1	nt	nt	nt	21µM*	nt	18µM*
CC(=O)c1cccc(NS(=O)(=O)c2ccc3c(c2)NC(=O)CC(=O)N3)c1	nt	nt	nt	1%	nt	5%
O=C(O)c1ccccc1C(=O)Nc1ccc(Br)c(C(F)(F)F)c1	1	-3%	10%	-1%	-16%	-5%
O=C1C2C3c4ccccc4C(c4ccccc43)C2C(=O)N1Cc1ccccn1 (centres undefined)	19	5%	2%	23µM*	-8%	23µM*
Cc1cccc(NC(=O)C2CCCN(c3cnccn3)C2)c1 (centres undefined)	3	18µM*	?	-29%	-4%	-2%
CCc1ccc(-n2nnc(-c3nc(-c4ccc(C)cc4)no3)c2N)cc1	nt	nt	nt	1%	nt	-3%
CCOc1ccccc1/C=C(\C#N)C(=O)NC1CC1	0	2%	-9%	-18%	nt	-19%
O=C(CC(=O)Nc1cccc(Cl)c1Cl)Nc1cccc(Cl)c1Cl	-15	29%	-3%	?	5%	6%
Oc1ccc(O)c(-c2cnns2)c1	?	?	?	?	-14%	15µM*
CCN(CC)S(=O)(=O)c1cccc(-c2nnc(SCC(N)=O)n2C)c1	10	13%	-8%	1%	0%	16%
O=[N+]([O-])c1cccc(/C=N/N=C\c2ccccc2)c1	-18	3%	5%	-20%	?	9%
CN(c1ccccc1)S(=O)(=O)c1nnc(NC(=O)C2CCCCC2)s1	-19	0%	-5%	23%	2%	2%
Cc1ccc(S(=O)(=O)CCC(=O)OCC(=O)NC(C)c2ccccc2)cc1 (centres undefined)	23	-4%	6%	-25%	3%	-3%
COc1ccccc1C(=O)Nc1nnc(CCc2ccccc2)s1	-28	?	6.5µM*	?	?	?
CCOC(=O)c1ccc(NC(=O)NNS(=O)(=O)c2cc(OC)ccc2OC)cc1	i	-6%	-2%	4%	1%	-1%
SMILES	IL-1B inflam inh	MCF10A rereplic	SW480 rerep	DT40 TDP1 no CPT	BCR signal inh	TDP1 cell CPT
CC(=O)OC1CCC23CC1(C)CCC2C(C)(C)CC3OC(C)=O (centres undefined)	nt	nt	nt	-27%	nt	-7%
CC(C)c1ccc(Nc2ncnc3c2c(-c2ccccc2)cn3-c2ccccc2)cc1	nt	nt	nt	?	4%	3.7µM*
CCC(CC)n1c(C)cc(=O)n1C(CC)CC	7	-3%	-1%	4%	nt	-3%
Cc1c(Cl)cccc1-n1ncc(C(=O)N2CCC(C)CC2)c1C1CCN(C(=O)OC(C)(C)C)CC1	nt	nt	nt	21µM*	nt	?
Clc1ccccc1CNc1nc2ccccc2c2nc(-c3ccccc3)nn12	nt	nt	nt	-8%	nt	-10%
CCc1nc(NCCN2CCOCC2)c(C#N)c2c1CCCC2	-6	-2%	-1%	-20%	0%	3.3µM*
c1ccc(-n2cc(CN3CCC(N4CCOCC4)CC3)c(-c3ccc4c(c3)OCO4)n2)cc1	-66*	27%	?	?	-6%	-3%
CCn1c(-c2ccccc2F)nc2cc(C(=O)N3CCNC(=O)C3CC(=O)OC)cc(NC(C)=O)c21 (centres undefined)	nt	nt	nt	1%	nt	-3%[9.04 µM]
O=S(=O)(CCN1CCOCC1)c1ccc(OC(F)(F)F)cc1	-25	8%	4%	3%	-5%	-1%
CCOc1ccccc1N1CCN(C(=O)C2=CC=CN3CCS(=O)(=O)N=C23)CC1	-3	?	-4%	?	0%	-4%
COc1cc(CNc2ccc(S(N)(=O)=O)cc2)ccc1OCc1ccccc1F	-7	9%	-6%	?	nt	18µM*
CCOc1ccc(/C=N/Nc2ccc(Cl)nn2)c(O)c1	67	?	0.18µM*	0.58µM*	?	1.2µM*
Cc1cccc(-c2nc(CS(=O)CC(=O)NCCc3ccc(Cl)cc3)c(C)o2)c1 (centres undefined)	-17	18%	-7%	-19%	?	-10%
CCCCCCCCN1C(=O)[C@H](CC(=O)N2CCN(C(=O)c3ccco3)CC2)C[C@@]2(C(=O)OC)CCCCC=C12	-25	nt	nt	23µM*	nt	?
Cc1cccc(-c2noc(-c3cccnc3NCc3ccccc3Cl)n2)c1	nt	nt	nt	0%	nt	-15%
CC1(C(=O)Nc2ccc(Cl)c(Cl)c2)CCN1Cc1ccccc1OC(F)F (centres undefined)	?	nt	nt	12µM*	nt	16µM*
COc1ccc2cc(/C=C/C(=O)N3CCN(CC(=O)N4CCCCCC4)CC3)ccc2c1	?	18%	-4%	?	-13%	?
COc1ccccc1NC(=O)COc1ccc(Br)cc1CNC1CCCC1	-86*	21%	11%	?	0%	?
CCOc1cc(/C=C2\SC(=N)N(c3nonc3N)C2=O)ccc1OCCN1CCOCC1	-29	9%	18%	21µM*	17%	13µM*
Cc1ccc(NC(=O)CSc2nc3ccccc3c(=O)n2CCCN2CCCCC2)cc1C	0	15µM*	?	?	?	26µM*
N#Cc1nc(-c2ccc(F)cc2)oc1N1CCCC1	-12	8%	30%	21µM*	12%	7.3µM*
CC(C)(C)N1C(=O)c2ccccc2NC(=O)C1C(=O)NCc1ccco1 (centres undefined)	42	nt	nt	3%	nt	1%
